PubChem BioAssay (NCATS)
Records with an inconclusive call do not appear. Calls of active or inactive are those of the source. Unless noted, calls come from the whole dose curve; as a rule, active = well fitted cell-killing curve with a large enough effect; inconclusive = small, poorly fitted or top-dose-only effect, or effect the other way; inactive = no such curve, though single readings can be large or run the other way.

Tests used:
[1] = Quantitative High-Throughput drug screen in 47 multiple myeloma cell lines against the NCATS MIPE library collection: KMS28PE_JCRB cell viability assay (AID 1918983); note: potency is the fitted concentration of half-maximal effect; nearly all actives have a fitted effect of over 35% in size
How it was run: (§1)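 500 cells/well; MIPE 4.0 drugs pin-transferred; 48 h, 37C, 5% CO2. CellTiter-Glo, 5 min RT, luminescence. Controls: DMSO 100%, media 0%.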

[2] = Quantitative High-Throughput drug screen in 47 multiple myeloma cell lines against the NCATS MIPE library collection: L363_DSMZ cell viability assay (AID 1918984); note: potency is the fitted concentration of half-maximal effect; nearly all actives have a fitted effect of over 40% in size
How it was run: as §1

[3] = Quantitative High-Throughput drug screen in 47 multiple myeloma cell lines against the NCATS MIPE library collection: KMS34_JCRB cell viability assay (AID 1918985); note: potency is the fitted concentration of half-maximal effect; nearly all actives have a fitted effect of over 40% in size
How it was run: as §1

[4] = Quantitative High-Throughput drug screen in 47 multiple myeloma cell lines against the NCATS MIPE library collection: OCIMY7_PLB cell viability assay (AID 1918987); note: potency is the fitted concentration of half-maximal effect; nearly all actives have a fitted effect of over 65% in size
How it was run: as §1

[5] = Quantitative High-Throughput drug screen in 47 multiple myeloma cell lines against the NCATS MIPE library collection: OCIMY5_PLB cell viability assay (AID 1918988); note: potency is the fitted concentration of half-maximal effect; nearly all actives have a fitted effect of over 65% in size
How it was run: as §1

[6] = Quantitative High-Throughput drug screen in 47 multiple myeloma cell lines against the NCATS MIPE library collection: U266_ATCC cell viability assay (AID 1919864); note: potency is the fitted concentration of half-maximal effect; nearly all actives have a fitted effect of over 35% in size
How it was run: as §1

[7] = Quantitative High-Throughput drug screen in 47 multiple myeloma cell lines against the NCATS MIPE library collection: XG6_PLB cell viability assay (AID 1919865); note: potency is the fitted concentration of half-maximal effect; nearly all actives have a fitted effect of over 40% in size
How it was run: as §1

[8] = Quantitative High-Throughput drug screen in 47 multiple myeloma cell lines against the NCATS MIPE library collection: XG1_PLB cell viability assay (AID 1919866); note: potency is the fitted concentration of half-maximal effect; nearly all actives have a fitted effect of over 35% in size
How it was run: as §1

[9] = Quantitative High-Throughput drug screen in 47 multiple myeloma cell lines against the NCATS MIPE library collection: VP6_DJ cell viability assay (AID 1919867); note: potency is the fitted concentration of half-maximal effect; nearly all actives have a fitted effect of over 40% in size
How it was run: as §1

[10] = Quantitative High-Throughput drug screen in 47 multiple myeloma cell lines against the NCATS MIPE library collection: UTMC2_PLB cell viability assay (AID 1919868); settings: CellTiter-Glo ATP luminescence, 48 h; viability (% of DMSO control): at 45.8 µM (top of the series) unless noted; note: potency is the fitted concentration of half-maximal effect; nearly all actives have a fitted effect of over 55% in size
How it was run: as §1

[11] = Quantitative High-Throughput drug screen in 47 multiple myeloma cell lines against the NCATS MIPE library collection: PE2_PLB cell viability assay (AID 1919869); note: potency is the fitted concentration of half-maximal effect; nearly all actives have a fitted effect of over 35% in size
How it was run: as §1

[12] = Quantitative High-Throughput drug screen in 47 multiple myeloma cell lines against the NCATS MIPE library collection: PCM6_Riken cell viability assay (AID 1919870); note: potency is the fitted concentration of half-maximal effect; nearly all actives have a fitted effect of over 30% in size
How it was run: as §1

[13] = Quantitative High-Throughput drug screen in 47 multiple myeloma cell lines against the NCATS MIPE library collection: RPMI8226_ATCC cell viability assay (AID 1919871); note: potency is the fitted concentration of half-maximal effect; nearly all actives have a fitted effect of over 30% in size
How it was run: as §1

[14] = Quantitative High-Throughput drug screen in 47 multiple myeloma cell lines against the NCATS MIPE library collection: OPM2_DSMZ cell viability assay (AID 1919872); note: potency is the fitted concentration of half-maximal effect; nearly all actives have a fitted effect of over 30% in size
How it was run: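 We plated 500 myeloma cells per well, pinned in MIPE 4.0 compounds, and incubated for 48 hours at 37C. ATP was then quantified with CellTiter-Glo, with DMSO and media-only wells defining 100% and 0%.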

[15] = Quantitative High-Throughput drug screen in 47 multiple myeloma cell lines against the NCATS MIPE library collection: KMS11_JCRBsus cell viability assay (AID 1919873); note: potency is the fitted concentration of half-maximal effect; nearly all actives have a fitted effect of over 50% in size
How it was run: as §1

[16] = qHTS drug screen for cell cycle checkpoint inhibitors in PARPi-resistant BRCA-mutant ovarian cancer cell lines. (AID 1963452; calls by dose curve); settings: PEO1/OlaR viability, CellTiter-Glo luminescence, 96 h, stronger effect = lower value
How it was run: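 PEO1, PEO4 and PEO1/OlaR ovarian cancer cells, 600 per well, exposed 96 h at 37C to a dilution series. Viability read by CellTiter-Glo luminescence, normalized to DMSO and empty wells; activity summarized as Z-AUC.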

[17] = Quantitative High-Throughput drug screen in 47 multiple myeloma cell lines against the NCATS MIPE library collection: OPM1_PLB cell viability assay (AID 1918989)
How it was run: as §1

[18] = Quantitative High-Throughput drug screen in 47 multiple myeloma cell lines against the NCATS MIPE library collection: KMS28BM_JCRB cell viability assay (AID 1919874)
How it was run: as §1

[19] = Quantitative High-Throughput drug screen in 47 multiple myeloma cell lines against the NCATS MIPE library collection: SKMM1_PLB cell viability assay (AID 1919863); settings: SKMM1 myeloma viability, CellTiter-Glo ATP, 48 h; viability: stronger effect = lower value
How it was run: as §1

[20] = qHTS for identification of novel therapeutic agents for treatment of microphthalmiaassociated transcription factor (MiT) renal cell carcinoma (RCC) (AID 1963991; calls by dose curve; note: potency is the fitted concentration of half-maximal effect;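 for z-score: curves scaled with 100% = DMSO viability and 0% = empty wells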); settings: CellTiter-Glo, 48 h; for z-score: stronger effect = lower value
How it was run: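 UOK109/UOK124/UOK145 (TFE3 fusions, three partners); 500 cells/well; MIPE v4.0, 1912 cpds, 11 conc.; 48 h, 37 C; CellTiter-Glo, 15 min RT; lum. Norm.: DMSO 100%, empty 0%.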

[21] = measured here: PEO1 parental Z-AUC

Cc1cc(N2CCOCC2)cc2[nH]c(-c3c(NC[C@@H](O)c4cccc(Cl)c4)cc[nH]c3=O)nc12
active: Potency [1] 0.332 µM | Potency [2] 0.148 µM | Potency [3] 0.469 µM | Potency [4] 0.105 µM | Potency [5] 1.66 µM | Potency [6] 2.64 µM | Potency [7] 0.0833 µM | Potency [8] 0.187 µM | Potency [9] 0.148 µM | Potency [10] 0.0662 µM | Potency [11] 0.148 µM | Potency [12] 0.332 µM | Potency [13] 0.469 µM | Potency [14] 3.72 µM | Potency [15] 0.0264 µM
inactive: Z-AUC [16] -0.44
-0.435: Z-AUC [16, 21]
-0.57: Z-AUC ([16]; measured here: PEO4 Z-AUC)

CN(C)Cc1c(C(=O)NCCOc2ccc(C(=O)NO)cc2)oc2ccccc12
inactive: Z-AUC [16] -0.744
active: Potency [1] 0.743 µM | Potency [2] 0.332 µM | Potency [3] 0.526 µM | Potency [4] 0.59 µM | Potency [5] 0.469 µM | Potency [17] 0.469 µM | Potency [6] 1.18 µM | Potency [7] 2.96 µM | Potency [8] 1.05 µM | Potency [9] 0.148 µM | Potency [10] 0.418 µM | Potency [11] 2.35 µM | Potency [12] 0.935 µM | Potency [13] 1.48 µM | Potency [14] 1.05 µM | Potency [15] 0.662 µM
-1.26: Z-AUC ([16]; measured here: PEO4 Z-AUC)
-1.25: Z-AUC [16, 21]

COc1cccc2c(NCc3ccccc3)nc(-n3c(N)nc4ccccc43)nc12
-0.014: Z-AUC ([16]; measured here: PEO4 Z-AUC)
active: Potency [1] 8.33 µM | Potency [2] 1.32 µM | Potency [3] 6.62 µM | Potency [4] 2.96 µM | Potency [5] 7.43 µM | Potency [17] 5.26 µM | Potency [6] 5.9 µM | Potency [7] 2.09 µM | Potency [8] 2.35 µM | Potency [9] 4.18 µM | Potency [11] 5.26 µM | Potency [12] 2.35 µM | Potency [13] 8.33 µM | Potency [14] 8.33 µM | Potency [15] 2.64 µM | Potency [18] 2.96 µM
0.136: Z-AUC [16, 21]
inactive: Z-AUC [16] -0.255

CNC(=O)c1ccccc1Nc1nc(Nc2ccc(N3CCOCC3)cc2OC)ncc1Cl
0.134: Z-AUC [16, 21]
active: Potency [1] 0.935 µM | Potency [2] 0.132 µM | Potency [3] 0.935 µM | Potency [4] 0.332 µM | Potency [5] 1.32 µM | Potency [17] 5.26 µM | Potency [7] 5.9 µM | Potency [8] 6.62 µM | Potency [9] 0.526 µM | Potency [11] 1.18 µM | Potency [13] 1.05 µM | Potency [14] 4.18 µM | Potency [15] 0.372 µM
0.16: Z-AUC ([16]; measured here: PEO4 Z-AUC)
inactive: Z-AUC [16] 0.733

CN(C)CC=CC(=O)Nc1cc2c(Nc3ccc(F)c(Cl)c3)ncnc2cc1O[C@H]1CCOC1
active: Potency [1] 18.7 µM | Potency [2] 1.32 µM | Potency [3] 20.9 µM | Potency [4] 0.372 µM | Potency [5] 3.32 µM | Potency [19] 6.62 µM | Potency [7] 2.64 µM | Potency [8] 4.18 µM | Potency [9] 0.59 µM | Potency [10] 5.26 µM | Potency [11] 2.96 µM | Potency [12] 1.18 µM | Potency [13] 16.6 µM | Potency [15] 6.62 µM | Potency [18] 11.8 µM

C1=CCOCc2cc(ccc2OCCN2CCCC2)Nc2nccc(n2)-c2cccc(c2)OCC1
active: Potency [1] 3.72 µM | Potency [2] 0.743 µM | Potency [3] 2.35 µM | Potency [4] 1.18 µM | Potency [5] 2.35 µM | Potency [19] 9.35 µM | Potency [6] 5.26 µM | Potency [7] 1.87 µM | Potency [8] 2.64 µM | Potency [9] 1.05 µM | Potency [11] 1.66 µM | Potency [12] 0.935 µM | Potency [13] 5.9 µM | Potency [14] 7.43 µM | Potency [15] 1.32 µM | Potency [18] 2.35 µM

CC(C)c1ccc(Cn2ccc3c4c(N)nc(NC5CC5)nc4ccc32)cc1
-2.38: Z-AUC ([16]; measured here: PEO4 Z-AUC)
-2.21: Z-AUC [16, 21]
active: Potency [1] 9.35 µM | Potency [2] 0.469 µM | Potency [3] 3.32 µM | Potency [4] 1.66 µM | Potency [5] 2.35 µM | Potency [17] 1.87 µM | Potency [6] 13.2 µM | Potency [7] 5.26 µM | Potency [8] 0.743 µM | Potency [9] 3.32 µM | Potency [10] 1.87 µM | Potency [11] 2.35 µM | Potency [12] 5.9 µM | Potency [13] 14.8 µM | Potency [14] 6.62 µM | Potency [18] 1.66 µM
inactive: Z-AUC [16] -1.65

CC(NCc1ccc2c(c1)nc(NC(=O)c1ccc(-c3cn[nH]c3)s1)n2CC(C)(C)O)C(C)(C)C (stereo not given)
-1.22: z-score ([20]; TFE3-RCC viability, measured here: UOK145 Z-AUC)
active: Potency [1] 0.469 µM | Potency [2] 0.105 µM | Potency [3] 0.372 µM | Potency [4] 0.148 µM | Potency [5] 0.235 µM | Potency [6] 0.332 µM | Potency [7] 0.235 µM | Potency [8] 0.372 µM | Potency [9] 0.187 µM | Potency [10] 0.105 µM | Potency [11] 0.296 µM | Potency [12] 0.105 µM | Potency [13] 0.743 µM | Potency [14] 1.05 µM | Potency [15] 0.209 µM | Potency [18] 0.332 µM | Potency ([20]; TFE3-RCC UOK109 viability, active = Z-AUC below -0.8 in all three lines) 0.935 µM
-1.95: z-score ([20]; TFE3-RCC UOK109 viability, measured here: UOK109 Z-AUC)
-2.39: z-score ([20]; TFE3-RCC viability, measured here: UOK124 Z-AUC)

Cc1ccc(C(N)=O)cc1Nc1nccc(-c2cn(C(C)C)c3cnccc23)n1
inactive: Z-AUC [16] -1.23
active: Potency [1] 13.2 µM | Potency [2] 2.64 µM | Potency [3] 6.62 µM | Potency [4] 0.935 µM | Potency [5] 7.43 µM | Potency [17] 7.43 µM | Potency [6] 8.33 µM | Potency [7] 2.64 µM | Potency [8] 3.72 µM | Potency [9] 2.35 µM | Potency [10] 6.62 µM | Potency [11] 3.72 µM | Potency [13] 16.6 µM | Potency [14] 14.8 µM | Potency [15] 4.69 µM
-1.45: Z-AUC [16, 21]
-1.25: Z-AUC ([16]; measured here: PEO4 Z-AUC)
